Data as given in PubChem BioAssay (NCI).
Compounds without any hit were thinned out: in the full panel of roughly 83,000, 20% have a hit.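 48-hour exposure, single concentration, 96-well plates; percent growth endpoint where 0 means no net growth. Active: below 10.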 Active and inactive are the calls of the source.

Key:
Test in all cases: NCI-60 one-dose screen, 48 h (100 = growth as untreated, 0 = no growth, -100 = all killed)
Conditions in all cases: 10 µM unless noted
SR leukemia = test system: SR leukemia
RPMI-8226 leukemia = test system: RPMI-8226 leukemia
OVCAR-8 ovarian = test system: OVCAR-8 ovarian
OVCAR-5 ovarian = test system: OVCAR-5 ovarian
OVCAR-4 ovarian = test system: OVCAR-4 ovarian
SK-OV-3 ovarian = test system: SK-OV-3 ovarian
OVCAR-3 ovarian = test system: OVCAR-3 ovarian
HS 578T breast = test system: HS 578T breast
NCI/ADR-RES ovarian = test system: NCI/ADR-RES ovarian
T-47D breast = test system: T-47D breast
BT-549 breast = test system: BT-549 breast
MDA-MB-435 melanoma = test system: MDA-MB-435 melanoma
SW-620 colon = test system: SW-620 colon
MCF7 breast = test system: MCF7 breast
HCT-116 colon = test system: HCT-116 colon
HCC-2998 colon = test system: HCC-2998 colon
KM12 colon = test system: KM12 colon
IGROV1 ovarian = test system: IGROV1 ovarian

Measured: growth

Cc1ccc(-c2csc(NC(=O)CN3CCN(c4cc5c(cc4F)c(=O)c(C(=O)O)cn5C4CC4)CC3)n2)cc1
inactive: OVCAR-8 ovarian 10.6% | OVCAR-5 ovarian 21.1% | OVCAR-4 ovarian 20.8% | OVCAR-3 ovarian 14.8% | HS 578T breast 47.8% | BT-549 breast 16.2% | MDA-MB-435 melanoma 14.4% | SW-620 colon 27.4% | HCT-116 colon 14.2% | HCC-2998 colon 31.2%
active: SR leukemia -0.152% | RPMI-8226 leukemia 6.21% | SK-OV-3 ovarian -7.14% | NCI/ADR-RES ovarian 4.91% | T-47D breast 6.74% | MCF7 breast 6.16% | KM12 colon 8.87%

COc1ccc2c(O)c(/C=C3\N=Nc4ncccc43)oc2c1C[C@H]1CCNC[C@H]1F
inactive: OVCAR-5 ovarian 16% | SK-OV-3 ovarian 21% | NCI/ADR-RES ovarian 31.3% | T-47D breast 41.5%
active: SR leukemia -40.2% | RPMI-8226 leukemia 9.58% | OVCAR-8 ovarian 5.11% | OVCAR-4 ovarian 2.83% | OVCAR-3 ovarian 1.29% | HS 578T breast -6.5% | BT-549 breast -54.6% | MDA-MB-435 melanoma 7.14% | SW-620 colon -15.5% | MCF7 breast 2.59% | HCT-116 colon -6.67% | HCC-2998 colon 0.205% | KM12 colon -17.4%

O=C(CSc1nc(-c2ccccc2)[nH]c1S(=O)(=O)c1ccccc1)NC1CC1
inactive: SR leukemia 92.1% | RPMI-8226 leukemia 90.1% | OVCAR-8 ovarian 97.2% | OVCAR-5 ovarian 109% | OVCAR-4 ovarian 95% | SK-OV-3 ovarian 13.4% | IGROV1 ovarian 107% | OVCAR-3 ovarian 102% | NCI/ADR-RES ovarian 83.1% | T-47D breast 46.3% | BT-549 breast 105% | MDA-MB-435 melanoma 108% | SW-620 colon 104% | MCF7 breast 65.2% | HCT-116 colon 94.2% | HCC-2998 colon 69% | KM12 colon 100%

O=C(c1ccc(-c2ccccc2)cc1)c1ccc([N+](=O)[O-])cc1
inactive: SR leukemia 86.8% | RPMI-8226 leukemia 66.1% | OVCAR-8 ovarian 104% | OVCAR-5 ovarian 120% | OVCAR-4 ovarian 105% | IGROV1 ovarian 101% | OVCAR-3 ovarian 104% | NCI/ADR-RES ovarian 114% | T-47D breast 92.8% | BT-549 breast 94.5% | MDA-MB-435 melanoma 92.6% | SW-620 colon 101% | MCF7 breast 95.9% | HCT-116 colon 92.6% | KM12 colon 97%
active: SK-OV-3 ovarian -100%

CCCNC(=O)Oc1ccc(/C(=C(/C)Cc2ccc(OC)cc2)c2ccc(OCCCN(C)C)cc2)cc1
inactive: RPMI-8226 leukemia 77.3% | OVCAR-8 ovarian 86.5% | OVCAR-5 ovarian 94% | OVCAR-4 ovarian 85.2% | SK-OV-3 ovarian 98.3% | IGROV1 ovarian 91.1% | OVCAR-3 ovarian 94.3% | NCI/ADR-RES ovarian 79.1% | T-47D breast 70.2% | BT-549 breast 91.6% | MDA-MB-435 melanoma 80.3% | MCF7 breast 36.3% | HCT-116 colon 59.5% | HCC-2998 colon 77.7% | KM12 colon 84.1%
active: SR leukemia 8.47%

COc1ccc(/C=C2\C(=O)N=C3N2NC(c2cc(Br)ccc2O)C=C(C)N3c2ccccc2)cc1 (stereo unspecified)
inactive: SR leukemia 102% | RPMI-8226 leukemia 91.5% | OVCAR-8 ovarian 98.1% | OVCAR-5 ovarian 104% | OVCAR-4 ovarian 96.5% | SK-OV-3 ovarian 99.6% | IGROV1 ovarian 91% | OVCAR-3 ovarian 103% | NCI/ADR-RES ovarian 93.9% | T-47D breast 89.6% | BT-549 breast 88% | MDA-MB-435 melanoma 94.5% | SW-620 colon 104% | MCF7 breast 83.7% | HCT-116 colon 98.1% | HCC-2998 colon 87.1% | KM12 colon 102%

CS(=O)(=O)c1cccc(-c2c(-c3cccc(OS(N)(=O)=O)c3)nc3sccn23)c1
inactive: SR leukemia 85.1% | RPMI-8226 leukemia 113% | OVCAR-8 ovarian 95.2% | OVCAR-5 ovarian 99.8% | OVCAR-4 ovarian 101% | SK-OV-3 ovarian 121% | OVCAR-3 ovarian 106% | HS 578T breast 103% | NCI/ADR-RES ovarian 103% | T-47D breast 79.3% | BT-549 breast 100% | MDA-MB-435 melanoma 102% | SW-620 colon 99.7% | MCF7 breast 92% | HCT-116 colon 97.9% | HCC-2998 colon 104% | KM12 colon 103%

O=C(O)CCCN1C(=O)/C(=C/C(Cl)=C/c2ccccc2)SC1=S
inactive: SR leukemia 13% | OVCAR-8 ovarian 19.1% | OVCAR-5 ovarian 59% | OVCAR-4 ovarian 46.8% | SK-OV-3 ovarian 110% | OVCAR-3 ovarian 13.6% | HS 578T breast 31.6% | T-47D breast 45.3% | MCF7 breast 14.2% | KM12 colon 13.6%
active: RPMI-8226 leukemia -13.1% | NCI/ADR-RES ovarian 3.81% | BT-549 breast 7.71% | MDA-MB-435 melanoma -14.9% | SW-620 colon 7.33% | HCT-116 colon -54.2% | HCC-2998 colon 5.79%

Cc1ccc(-c2nc3nc(-c4ccccc4)nc(N4CCNCC4)c3o2)cc1
active: SR leukemia -43% | RPMI-8226 leukemia -61.5% | OVCAR-8 ovarian -73.8% | OVCAR-5 ovarian -89.8% | OVCAR-4 ovarian -82% | SK-OV-3 ovarian -99.6% | OVCAR-3 ovarian -89.7% | HS 578T breast -51.4% | NCI/ADR-RES ovarian -58.1% | T-47D breast -68.4% | BT-549 breast -71.9% | MDA-MB-435 melanoma -87.4% | SW-620 colon -69.4% | MCF7 breast -66.2% | HCT-116 colon -77.1% | HCC-2998 colon -86.8% | KM12 colon -87.9%

CCOc1nc(-c2ccccc2)cc2c(O)c(C(=O)NN)[nH]c(=O)c12
inactive: SR leukemia 90.8% | RPMI-8226 leukemia 103% | OVCAR-8 ovarian 109% | OVCAR-5 ovarian 106% | OVCAR-4 ovarian 100% | SK-OV-3 ovarian 113% | IGROV1 ovarian 55.2% | OVCAR-3 ovarian 79% | NCI/ADR-RES ovarian 87.9% | T-47D breast 108% | BT-549 breast 126% | MDA-MB-435 melanoma 113% | SW-620 colon 97.4% | MCF7 breast 127% | HCT-116 colon 102% | KM12 colon 104%

CCN(CC)CCOc1ccc(-c2c(-c3ccccc3)c(=O)oc3ccccc23)cc1
inactive: SR leukemia 93.6% | RPMI-8226 leukemia 90.9% | OVCAR-8 ovarian 90.6% | OVCAR-5 ovarian 95.6% | OVCAR-4 ovarian 94.2% | SK-OV-3 ovarian 79.1% | IGROV1 ovarian 95.5% | OVCAR-3 ovarian 104% | NCI/ADR-RES ovarian 84.8% | T-47D breast 47% | BT-549 breast 69.3% | MDA-MB-435 melanoma 100% | SW-620 colon 87.3% | MCF7 breast 89.6% | HCT-116 colon 65.6% | HCC-2998 colon 99.1% | KM12 colon 100%

O=C(OCc1ccc2cccc(O)c2n1)N1CCN(C(=O)c2cc3cc(F)ccc3[nH]2)CC1
active: SR leukemia -9.28% | RPMI-8226 leukemia -26.1% | OVCAR-8 ovarian -40.6% | OVCAR-5 ovarian -84.5% | OVCAR-4 ovarian -71.8% | OVCAR-3 ovarian -79.3% | HS 578T breast -21.2% | NCI/ADR-RES ovarian -21.5% | T-47D breast -68.3% | BT-549 breast -57.4% | MDA-MB-435 melanoma -89.8% | SW-620 colon -62.8% | MCF7 breast -28% | HCT-116 colon -78.8% | HCC-2998 colon -4.94% | KM12 colon -48.1%
inactive: SK-OV-3 ovarian 54.3%

Cn1c(=O)c2c(nc(NC3=NS(=O)(=O)c4ccccc43)n2CC(=O)N2CCc3ccccc32)n(C)c1=O
inactive: SR leukemia 124% | RPMI-8226 leukemia 108% | OVCAR-8 ovarian 98.9% | OVCAR-5 ovarian 101% | OVCAR-4 ovarian 107% | SK-OV-3 ovarian 101% | OVCAR-3 ovarian 110% | HS 578T breast 97% | NCI/ADR-RES ovarian 91.8% | T-47D breast 91.3% | BT-549 breast 91.7% | MDA-MB-435 melanoma 101% | SW-620 colon 95.2% | MCF7 breast 103% | HCT-116 colon 97.9% | HCC-2998 colon 96.9% | KM12 colon 107%

Oc1ccc(CCn2c(O)c(/C=C3\CN=c4ccccc4=N3)sc2=S)cc1
active: KM12 colon 5.46%
inactive: SR leukemia 20.9% | RPMI-8226 leukemia 33.8% | OVCAR-8 ovarian 86.8% | OVCAR-5 ovarian 95.6% | OVCAR-4 ovarian 80.5% | SK-OV-3 ovarian 79.5% | IGROV1 ovarian 39.9% | OVCAR-3 ovarian 44.7% | NCI/ADR-RES ovarian 65.7% | T-47D breast 39.8% | BT-549 breast 43.8% | MDA-MB-435 melanoma 70.6% | SW-620 colon 67.4% | MCF7 breast 16.7% | HCT-116 colon 55.8% | HCC-2998 colon 87.1%

COCCn1cc(-c2nc(-c3cc4cccnc4n3CCOC)cs2)c2cc(OC)ccc21
inactive: SR leukemia 36.3% | RPMI-8226 leukemia 60.3% | OVCAR-8 ovarian 61.1% | OVCAR-4 ovarian 20% | SK-OV-3 ovarian 73.4% | HS 578T breast 58% | NCI/ADR-RES ovarian 58.3% | BT-549 breast 57% | MDA-MB-435 melanoma 91.4% | SW-620 colon 49% | HCT-116 colon 43% | HCC-2998 colon 28% | KM12 colon 11.8%
active: OVCAR-3 ovarian 4.62% | T-47D breast -10.5% | MCF7 breast 5.4%
